BAP1 inh = inhibitors of human BAP1 deubiquitinase. calls only at 20 µM. recombinant BAP1, Ub-AMC hydrolysis fluorescence kinetic; stronger effect = lower value. 0.48% of 72,000 active. Q92560. AID 436;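 active means activity remaining at or below 50% of control, provided the compound also passes the data quality filters; inactive means the rest, including low values that fail the filters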;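 further: 100% = DMSO wells rate and 0% = substrate alone blank rate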
Abs 340nm = compounds absorbing at 340 nm. compound absorbance at 340 nm, fold over control. fold change at 10 µM. 65,000 tested, under 10 active. AID 708;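 active means at 10 µM dose, initial 340 nm absorbance at least 2 fold that of control wells; inactive means change under 2 fold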;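 further: initial absorbance extrapolated from kinetic A340 decline of NADH oxidation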
WNV NS2B-NS3 inh = blocks West Nile virus NS2B-NS3 protease activity; P06935; WNV NS2B-NS3 protease, fluorogenic substrate Ex360/Em465; stronger effect = lower value; z-score (no concentration beside the values); 0.18% of 65,000 active; in the data active means z-score below about -3
Autofluor 339 = intrinsic fluorescence of library compounds, ex339/em460 – biochemical, MLSMR library, data from DPM-DC assay, artefact control, profiling panel; compound autofluorescence, ex339/em460 nm, NADH buffer; stronger effect = higher value; 1 = no-compound wells, NADH background; fluorescence fold increase at 10 µM; 5.5% of 65,000 active;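 active means at 10 µM, mean starting fluorescence two-fold or more over control wells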;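 further: signal is the first read of a kinetic run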
M1 antag = M1 muscarinic receptor (rat) antagonism; B-score at 10 µM; P08482; 3.4% of 64,000 active; CHO-M1 cells, Fluo-4 calcium, ACh EC80 antagonist mode; stronger effect = lower value; AID 628;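 active means calcium fluorescence response, raw or row-and-column corrected B-score, differing from the plate sample mean either way at a set confidence level, mostly lower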
Target sequence (P08482 whole entry, looked up): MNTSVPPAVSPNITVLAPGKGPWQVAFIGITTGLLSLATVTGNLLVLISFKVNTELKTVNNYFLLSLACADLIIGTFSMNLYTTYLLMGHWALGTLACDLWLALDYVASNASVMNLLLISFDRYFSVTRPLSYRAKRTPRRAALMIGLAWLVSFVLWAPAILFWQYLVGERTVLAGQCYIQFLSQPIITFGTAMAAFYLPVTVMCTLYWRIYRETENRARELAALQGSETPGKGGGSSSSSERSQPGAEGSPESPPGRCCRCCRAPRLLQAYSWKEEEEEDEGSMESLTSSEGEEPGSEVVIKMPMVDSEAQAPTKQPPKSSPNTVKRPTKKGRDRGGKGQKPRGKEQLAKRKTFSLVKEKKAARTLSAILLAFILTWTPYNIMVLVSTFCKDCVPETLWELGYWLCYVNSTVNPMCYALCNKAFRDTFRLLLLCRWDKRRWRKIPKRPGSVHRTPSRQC
M1 agonist = M1 muscarinic receptor agonism; B-score at 10 µM; 3% of 64,000 active; AID 626; CHO-M1 cells, Fluo-4 calcium fluorescence, agonist mode; stronger effect = higher value;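 active means fluorescence rise, raw or as B-score row- and column-corrected plate score, outside the 99.7% band of its plate's samples, either direction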
M1 antag confirm = confirmation of rat M1 muscarinic receptor antagonists | shares compounds with M1 antag | calcium response (max-min fluorescence) at 10 µM | AID 677 | 43% of 1,700 active | CHO-M1 cells, Fluo-4 calcium, ACh EC80 antagonism; stronger effect = lower value;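 active means calcium response below the same-plate mean of wells given acetylcholine alone at its 80%-effect dose, minus 3 SD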;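 further: raw fluorescence intensity difference in arbitrary instrument units and not normalized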
mGluR4 antag = acts on human mGluR4 in M1 antagonist selectivity test; shares compounds with M1 antag; CHO-mGluR4 calcium flux, Fluo-4 fluorescence, glutamate EC80; stronger effect = lower value; fluorescence response (max-min) at 10 µM; 0.9% of 1,700 active; AID 678;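 active means fluorescence response below the plate's average for near-maximal glutamate wells, less 3 SD of those wells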;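 further: raw unnormalized fluorescence span taken in the window right after glutamate addition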
An asterisk follows results filed as active; i = inactive; / = no result given. An excerpt weighted towards active compounds, which were near 9.7% of everything screened.

SMILES	BAP1 inh	Abs 340nm	WNV NS2B-NS3 inh	Autofluor 339	M1 antag	M1 agonist	M1 antag confirm	mGluR4 antag
COc1cccc(OCCCCN2CCCCC2)c1	i	1.04	2.57	1.06	-1.16*	0.113	280*	203
CCOC(=O)c1ccc(Nc2cc(C)nc3ncnn23)cc1	i	1.04	-1.32	1.05	-0.367	-1.3	/	/
O=C1c2ccc(Oc3cccc([N+](=O)[O-])c3)cc2C(=O)N1c1c[nH]c(=O)[nH]c1=O	i	/	/	/	/	/	/	/
O=C(O)CSc1nc2ccc(Cl)cc2[nH]1	i	1.02	-1.19	1.07	0.195	1.38	/	/
O=C(Nc1nc(-c2ccc(F)cc2)cs1)c1cccc([N+](=O)[O-])c1	i	/	/	/	/	/	/	/
Cc1cc(=O)n(C)c(=O)n1CCCCCN1CCCC1	i	0.99	0.22	1.02	-1.63*	0.159	660	249
Cc1ccc(NC(=O)c2ccc([N+](=O)[O-])cc2)c(Br)c1	i	/	/	/	/	/	/	/
COc1ccccc1CNC(=O)CS(=O)Cc1nc(-c2ccccc2C)oc1C (stereo not given)	i	1.03	2.25	1.11	-2.68*	0.0149	627	216
CC1CCCCN1CCNC(=O)C1CC(=O)N(c2ccc(F)c(Cl)c2)C1 (stereo not given)	i	0.97	0.68	1.07	-1.64*	0.0809	440	168
Cc1oc(-c2cccc(Cl)c2)nc1CN1CCC(C(=O)NCCCN2CCCC2=O)CC1	i	1.02	0.55	1	-0.0423	-0.0102	/	/
CSc1ccc(S(=O)(=O)Nc2c(C)cccc2C)cc1	i	1.01	-1.26	1.09	-0.191	0.0339	/	/
COc1ccc2nc(NC(=O)Cc3ccc(Cl)cc3)sc2c1	i	/	/	/	/	/	/	/
COc1cccc(NC=C2C(=O)OC(C)(C)OC2=O)c1	i	1.16	-0.63	1	-0.0735	-0.578	/	/
C=CCn1c(N)c(C(=O)Nc2ccccc2)c2nc3ccccc3nc21	i	1.06	-0.53	1.41	-0.624	0.0656	/	/
CN(C)CCCN1c2ccccc2CCc2ccccc21	i	1	0.61	0.98	/	/	/	257
CN(c1ccccc1)S(=O)(=O)c1ccc(C(=O)OCC(=O)NCc2ccco2)cc1	i	1.02	0.52	1.06	0.223	-0.103	/	/
Cn1c(=O)cc(SCC(=O)N2CCCC2)c2ccccc21	i	1.02	-0.43	1.41	-0.201	0.13	/	/
CCc1ccc(C(=O)N2CCN(c3ccc(F)cc3)CC2)s1	i	1.01	0.08	1.03	-6.53*	-1.4	507*	229
COC(=O)/C=c1\sc2ncnn2c1=O	i	1.02	-0.58	1.02	-0.172	-0.447	/	/
CC(C)NC(=O)Cn1c(SCC(=O)N2CCCCCC2)nc2ccccc21	i	1	-1.76	1.03	-0.209	-0.0015	/	/
CN(C)c1nc2c(c(=O)[nH]c(=O)n2C)n1Cc1ccccc1Br	i	1	-0.01	1.09	-2.89*	0.181	678	242
Cc1cccn2c(=O)c3cc(C(=O)NCCCN4CCCC4=O)n(C)c3nc12	/	1.1	0.83	4.98*	-3.09*	0.132	615*	198
Cn1c(SCC(=O)c2cc3ccccc3o2)nnc1-c1ccccc1	i	1.02	0.08	1.02	-2.01*	-0.0549	680	261
C=CCOC(=O)C1=C(C)NC(=O)NC1c1ccc(CC)cc1 (stereo not given)	i	/	/	/	/	/	/	/
Cc1ccc(Nc2nc(N)nc(CN3CCN(Cc4ccc5c(c4)OCO5)CC3)n2)cc1	i	1.01	-0.74	1.02	-3.53*	0.85	524	211
SMILES	BAP1 inh	Abs 340nm	WNV NS2B-NS3 inh	Autofluor 339	M1 antag	M1 agonist	M1 antag confirm	mGluR4 antag
CCSc1ccccc1C(=O)Nc1cc(C)on1	i	1.05	-0.62	1.02	-3.79*	-0.608	537	193
C=CCn1c(COc2ccc(Cl)cc2)nnc1SCC(=O)N1CC(=O)Nc2ccccc21	i	1.01	-0.22	1.05	-0.927*	0.195	537	237
Cc1cc(C)n(-c2ccc(C(=O)OCC(=O)N(CC(C)C)C3CCS(=O)(=O)C3)cc2)n1 (stereo not given)	i	1.01	1.16	1.03	-2.45*	-1.72	595	220
Cn1c(COc2ccc3ccccc3c2)nnc1SCC(N)=O	i	0.98	-1.3	1.09	-0.158*	-0.321	516	171
Cn1c(=O)oc2cc(S(=O)(=O)NCc3ccco3)ccc21	i	1.04	0.5	1.08	-3.37*	0.0178	690	237
CC(CN(C)C)CN1c2ccccc2CCc2ccccc21 (stereo not given)	i	/	/	/	/	/	/	/
COc1ccc(CN2CCN(S(=O)(=O)c3ccc(NC(C)=O)cc3)CC2)cc1OC	i	0.99	0.44	1.05	-2.73*	-1.46	529	212
O=C(CC(c1ccccc1)c1cc(Cl)ccc1O)N1CCOCC1 (stereo not given)	i	0.98	0.84	1.09	-2.56*	0.173	477	214
CCOc1ccc2nc(SCC(=O)Nc3ccc4c(c3)C(=O)c3ccccc3C4=O)sc2c1	i	/	/	/	/	/	/	/
Cc1ccc(C23CC4CC(CC(Cl)(C4)C2)C3)cc1N	i	/	/	/	/	/	/	/
O=C(COc1c(F)c(F)cc(F)c1F)NC(=O)NC1CCCC1	i	0.94	0.03	1.09	-12.2*	0.0393	223*	233
CCCc1nnc2n1N=C(c1ccc(OC)cc1)CS2	i	/	/	/	/	/	/	/
Cc1ccc(C)c(N2CCN(C(=O)c3cc4ccccc4oc3=O)CC2)c1	i	1.06	0.49	1.07	1.13	-0.125	/	/
COc1cccc(OCCCN2CCCCC2)c1	i	1.06	-0.84	1.13	-0.515	-0.532	/	/
O=C(CN1CCN(Cc2ccccc2)CC1)N1CCCc2c1c(=O)oc1ccc(O)cc21	i	1.03	0.71	1.1	-6.13*	-0.000196	334*	222
CC1=C(C(=O)OCC2CCCCC2)C(c2ccccc2OC(C)C)NC(=O)N1 (stereo not given)	i	/	/	/	/	/	/	/
CCOC(=O)C1CCN(S(=O)(=O)c2cc(Br)cc3c2N(C(C)=O)C(C)C3)CC1 (stereo not given)	/	1.01	-0.01	1.08	-2.26*	0.427	519	200
CCN(CC)S(=O)(=O)c1cccc(C(=O)NC(C(=O)Nc2nnc(C3CC3)s2)C(C)C)c1 (stereo not given)	i	0.99	-0.4	1.02	-2.58*	-0.0593	544	256
Cc1c(C(=O)N2CCCc3ccccc32)oc2ccc(S(=O)(=O)N3CCOCC3)cc12	i	0.98	1.25	1.06	-2.21*	0.72	614	264
COc1ccc(-c2nc3ccccc3o2)cc1NC(=O)COc1ccc([N+](=O)[O-])cc1	i	/	/	/	/	/	/	/

Assay outcomes (PubChem BioAssay)
